Screening data deposited in PubChem BioAssay by National Center for Advancing Translational Sciences (NCATS).
In the library only some 21% were active in any assay of this set; here they are far more common.
Cycloheximide cs – counter-screen for Shiga toxin inhibitors: cycloheximide protein synthesis inhibition; cell reporter, cycloheximide protein synthesis inhibition counterscreen; max response, %; 300,000 tested, 12% active; in the data active = max response mostly above about 13%, no sharp cut-off; inactive = mostly below about 14%; note: read at 38.3 µM for the half of the compounds with a filed dose
Pf growth 96h – P. falciparum growth inhibition at 96 hour, primary screen for plastid delayed-death inhibitors. Potency, µM (titrated, usually from 28.7 µM), usual class: inhibitors. P. falciparum luciferase reporter growth, 96 h. 320,000 tested, 6.9% active; active = well fitted inhibition curve with a large enough effect; inconclusive = small, poorly fitted or top-dose-only effect, or another doubt; inactive = no such curve, though single readings can be large or run the other way
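Plates of compound plus infected erythrocytes (2% hematocrit, 0.05% parasitemia final) incubate 96 hours, 37 C, 5% CO2. Detection reagent added; reduced luminescence from the parasites' luciferase reporter flags inhibition.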
Pf growth 48h – P. falciparum growth inhibition at 48 hours (one generation); P. falciparum luciferase growth in erythrocytes, 48 h; Potency, µM (doses to about 28.7 µM), actives largely listed as inhibitors; 310,000 tested, 5.9% active; AID 504832; active = well fitted inhibition curve with a large enough effect; inconclusive = small, poorly fitted or top-dose-only effect, or another doubt; inactive = no such curve, though single readings can be large or run the other way
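Here the parasites carry a stable luciferase gene and grow inside erythrocytes in Albumax-based RPMI medium with compound for one erythrocytic cycle. Activity is scored as loss of luminescent signal.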
SARS PLP yeast – inhibitors of SARS-CoV papain-like protease in yeast; S. cerevisiae expressing SARS-CoV PLpro, growth rescue; Potency, µM (top dose mostly 32.9 µM), most hits filed as activators; 330,000 tested, 0.19% active; AID 485353; note: nearly all actives have a fitted effect of over 55% in size
Shiga inhibitor – blocks Shiga toxin action in Vero cells | Vero cells, Shiga toxin protein synthesis inhibition reporter | inhibition, % at 38.7 µM | 290,000 tested, 9.2% active | AID 2315; in the data active = inhibition mostly above about 28%, no sharp cut-off; inactive = mostly below about 43%
NS1 inh – inhibitors of influenza NS1 protein function | Potency, µM (series often up to 46.1 µM) | 270,000 tested, 0.4% active; note: actives are rising curves; nearly all actives have a fitted effect of over 50% in size
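OD600 was taken as the measure of yeast growth restored by compound in an NS1-expressing S. cerevisiae strain. Cells had been washed out of glucose medium and diluted 1:100 into galactose -URA medium, pH 6.0.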
Hits are given with their value; i = inactive; ? = inconclusive; nt = not tested or not shown; + = active, no number; [ ] = another dose, or the depositor's remark. Unless noted, calls come from the whole dose curve.

SMILES	Cycloheximide cs	Pf growth 96h	Pf growth 48h	SARS PLP yeast	Shiga inhibitor	NS1 inh
Cc1cc(/C=N\NC(=O)c2cccs2)c(C)n1-c1ccc2ncccc2c1	40	i	i	i	135	i
CC(=O)c1c(C)[nH]c(C(=O)OC(C)C(=O)Nc2cc(S(=O)(=O)N3CCCCC3)ccc2Cl)c1C (stereo not drawn)	i	i	i	i	i	i
COc1ccc([C@]23Cc4cc(OC)c(OC)cc4C(O2)c2c(cc(C)oc2=O)O3)cc1	i	0.338µM	?	i[6.58 µM]	i	i
O=C(c1cc(COc2ccccc2)on1)N1CCCC(CN2CCOCC2)C1 (stereo not drawn)	26	i	i	i	31	i
Cc1nc(NC(=O)/C=C/c2ccc(C(C)(C)C)cc2)sc1C(=O)N(C)C	i	i	?	i	i	i
Cc1cc(NC(=O)c2ccccc2C)n(-c2cccc(F)c2)n1	i	i	i	i	i	i
CCCOc1ccc(N2C(=O)CC(N(CCc3ccc(OC)c(OC)c3)C(=S)Nc3ccccc3)C2=O)cc1 (stereo not drawn)	i	?	2.1µM	i	i	?
O=C(COc1ccc(/C=N/NC(=O)c2cc3ccccc3o2)cc1Br)Nc1ccccc1	53.1	?	i	i	112.2	i
Cc1nn(-c2ccccc2)c(Cl)c1/C=C1\C(=O)N(C)C(=S)N1C	i	13.1µM	?	i	i	nt
CCOC(=O)c1c(S(=O)(=O)N2CCCC(C)C2)c(C)n(C)c1C (stereo not drawn)	i	?	?	i	i	?
O=C(N/N=C/c1ccc(Br)s1)Nc1ccccc1	46	i	i	i	i	nt
CCn1cc(C(=O)NCCc2ccccc2)c(=O)c2cc(S(=O)(=O)N3CCCC3)ccc21	i	?	?	i	i	nt
CC(C)[C@]1(c2ccc(Cl)cc2)ON(c2ccccc2C(F)(F)F)C1=O	nt	1.7µM	1.9µM	i	nt	nt
CCN(C(=O)COC(=O)c1ccc(S(=O)(=O)N2CCCc3ccccc32)cc1)C1CCS(=O)(=O)C1 (stereo not drawn)	i	i[5.75 µM]	i	i	i	nt
CCCN1CCC(=O)N([C@H](CSc2ccc(C)cc2)Cc2ccccc2)CC1	i	5.86µM	9.28µM	i	i	i
CCOc1ccc(NC(=O)/C=C/c2ccccc2)c([N+](=O)[O-])c1	25	8.3µM	9.3µM	i	i	i
CCOc1cc(C)nc(N2CCCC(C(=O)NCc3ccccc3F)C2)n1 (stereo not drawn)	i	nt	2.9µM	i	i	i
COCCn1c(SCC(=O)NC(=O)NC2CCCCC2)nc2ccccc2c1=O	nt	nt	nt	i	nt	nt
CCCOc1cccc(C2C(C(=O)c3ccco3)=C(O)C(=O)N2CCN(CC)CC)c1 (stereo not drawn)	i	i	i	i	i	i
Nc1nc2[nH]cc(CCc3ccc(C(=O)NC(CCC(=O)O)C(=O)O)cc3)c2c(=O)[nH]1 (stereo not drawn)	nt	1.35µM	0.675µM	nt	nt	nt
CCn1cc(C2=NC(c3ccccc3)CO2)c2ccccc21 (stereo not drawn)	i	i	i	?	i	i
O=C(Nc1ccnn1C1CCN(Cc2cccc(O)c2)CC1)C1CCCC1	i	i	i	i	i	i
CCCC(C(=O)NCc1ccccc1)N(C(=O)Cn1nnc(-c2cccs2)n1)c1ccc2c(c1)OCCO2 (stereo not drawn)	i	?	?	?	i	i
COc1ccc(NC(=O)CN(c2ccc(OC)c(Cl)c2)S(=O)(=O)c2ccccc2)c(OC)c1	i	11.7µM	?	i	i	?
Cn1ncc([N+](=O)[O-])c1C(=O)Nc1ccc2c(c1)OCCO2	33	i	i	i	54	i
SMILES	Cycloheximide cs	Pf growth 96h	Pf growth 48h	SARS PLP yeast	Shiga inhibitor	NS1 inh
C[C@H](NC(=O)c1nc[nH]c1C(=O)NC1CCN(C(=O)OC(C)(C)C)CC1)C(=O)OCc1ccccc1	i	i	?	i	i	i
CCc1cccc(CC)c1NC(=O)C1CSC2(C)CCC(=O)N12 (stereo not drawn)	nt	i	i	i	nt	nt
O=C(NC1CC1)c1ccc(F)cc1Cl	i	nt	i	i	i	i
COc1ccc(OC)c(S(=O)(=O)N2CCC(C(=O)Nc3cc(C)ccc3C)CC2)c1	i	13µM	nt	i	i	i
O=C(Nc1nc(-c2ccc(F)cc2)cs1)c1cnccn1	i	i	i	i	i	i
Cc1ccc(SCCCCN2CCNCC2)cc1	37	i	i	i	+	i
COC(=O)C1=C[C@@H](C(=O)OC)C2C3=C(C(=O)[C@]2(C)NC(=O)c2ccccc2)[C@H](C)n2c(=O)n(-c4ccccc4)c(=O)n2[C@@H]3C1 (stereo partly drawn)	i	nt	nt	nt	i	nt
Cn1c(CN2CCOCC2)nnc1SCC(=O)Nc1cccc(C(F)(F)F)c1	i	i	i	i	i	i
